# Screens: PubChem BioAssay, National Center for Advancing Translational Sciences (NCATS)
# Sampled rows, rich in hits. Any-hit rate of the full collection: about 9.3%.
# ELG1 repair inh – ELG1-dependent DNA repair inhibition; Potency, µM (top dose mostly 46.1 µM), for inactives: at the top dose activity change, negative = inhibition, hits mostly inhibitors; HEK293T ELG1-luciferase reporter, luminescence, 16 h; DNA damage induced by 5-fluorouridine; AID 504467; 330,000 tested, 2.3% active; further: on the % scale 0 is the no-effect control and ±100 the full control effect; nearly all actives have a fitted effect of over 55% in size
#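 DMSO vehicle served as the neutral condition. Each well held 2,000 cells given 5-fluorouridine plus compound; after 16 hr at 37 °C/5% CO2, ONE-Glo was added and luciferase measured 30 min later.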
# SMN2 splice up – increases expression of the SMN2 splice variant; HEK293 SMN2-luciferase splicing reporter, luminescence, 30-36 h; Potency, µM (highest dose often 46.1 µM), without a hit: top-dose activity change, positive = activation, usual class: activators; 210,000 tested, 2.8% active; AID 1458; further: % of control where 0% means no effect; nearly all actives have a fitted effect of over 55% in size
#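 HEK293 cells carry an SMN2 minigene-luciferase reporter in which exon 7 inclusion puts luciferase in frame. Cells were seeded at 2000 cells/well, attached for 10-12 hours, then exposed to compounds for 30-36 hours at 37C before ONE-Glo luminescence.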
# NPC1 prom act – activates the NPC1 promoter | Huh7 NPC1 promoter luciferase reporter, 24 h | Potency, µM (top dose mostly 9.22 µM), inactives show at the highest dose activation, actives largely listed as activators | 320,000 tested, 2.4% active | AID 485313; further: % of control where 0% means no effect; nearly all actives have a fitted effect of over 60% in size
#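 Cells: Huh7 expressing luciferase under the NPC1 promoter, 1500/well. Seeded 2 h, compound added, incubated 24 h at 37 °C. Luciferase reagent, 10 min ambient, then luminescence.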
# FLuc modulator – firefly luciferase modulation, counter-screen for miR-21 project; P08659; purified FLuc, Km substrates, luminescence inhibition; Potency, µM (titrated, usually from 57.5 µM), inactives show at the highest dose activity change, negative = inhibition, usual class: inhibitors; 360,000 tested, 6.9% active;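 further: plate controls were vehicle for no effect and reference inhibitor for full effect; nearly all actives have a fitted effect of over 55% in size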
# Target sequence (P08659 whole entry, looked up): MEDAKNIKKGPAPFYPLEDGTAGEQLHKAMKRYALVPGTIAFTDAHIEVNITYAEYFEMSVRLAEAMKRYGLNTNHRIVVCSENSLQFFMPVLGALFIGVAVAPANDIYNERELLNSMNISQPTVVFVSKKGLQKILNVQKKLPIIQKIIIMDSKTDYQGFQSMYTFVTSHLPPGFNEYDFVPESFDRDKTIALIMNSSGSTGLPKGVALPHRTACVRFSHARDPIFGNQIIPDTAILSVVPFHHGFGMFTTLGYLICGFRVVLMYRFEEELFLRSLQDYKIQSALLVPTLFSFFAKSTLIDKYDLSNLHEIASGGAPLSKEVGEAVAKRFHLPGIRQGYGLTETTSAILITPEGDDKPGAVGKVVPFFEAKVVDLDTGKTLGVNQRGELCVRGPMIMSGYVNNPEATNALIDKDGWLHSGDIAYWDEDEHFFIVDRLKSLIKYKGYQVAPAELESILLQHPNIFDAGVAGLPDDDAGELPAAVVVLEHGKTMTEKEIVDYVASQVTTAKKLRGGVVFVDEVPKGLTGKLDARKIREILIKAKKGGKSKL
#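 Purified P. pyralis luciferase (10nM final) with 10uM D-luciferin and 10uM ATP (Km levels) in 50mM Tris acetate pH 7.5, 10mM Mg acetate, 0.01% Tween-20, 0.05% BSA; qHTS 6-point titration, ~60 µM downward; luminescence read.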
# Rab9 prom act – activates the Rab9 promoter. Huh7 Rab9 promoter-luciferase reporter, luminescence, 24 h. Potency, µM (highest dose often 9.22 µM), for inactives: at the highest dose activation, negative = inhibition, most hits filed as activators. 320,000 tested, 2.8% active; further: % of control where 0% means no effect; nearly all actives have a fitted effect of over 60% in size
#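 Using Huh7 cells stably transfected with Rab9 promoter–luciferase, compounds were incubated 24 h at 37 °C, 5% CO2; luciferase luminescence was read 10 min after reagent addition.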
# ELG1 genotoxic – genotoxicity induction in ELG1-luciferase HEK293T cells; HEK293T ELG1-luciferase reporter, luminescence, 16 h; Potency, µM (titrated, usually from 46 µM), for the others: at the highest dose activity change, positive = activation, most hits filed as activators; 330,000 tested, 1.3% active; further: % of control where 0% means no effect; nearly all actives have a fitted effect of over 60% in size
#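 Step 1: seed 2,000 HEK293T ELG1-luciferase cells per well. Step 2: add compound or DMSO, incubate 16 hr at 37 °C. Step 3: ONE-Glo, 30 min at room temperature, read luminescence.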
# An asterisk follows results filed as active; ? = inconclusive; nt = no result shown; [ ] = remark or other dose. The call rests on the fitted dose curve; in most records, active means well fitted curve in the direction sought with a large enough effect; inconclusive means small, poorly fitted or top-dose-only effect, or another doubt; inactive means no such curve, though single readings can be large; an effect the other way counts as inactive or inconclusive. Potency means the concentration at half of the fitted maximal effect.
SMILES,ELG1 repair inh,SMN2 splice up,NPC1 prom act,FLuc modulator,Rab9 prom act,ELG1 genotoxic
COc1ccc(O)c(/C=N/n2c(-c3ccco3)csc2=Nc2cccnc2)c1,12%,-13%[1.84 µM],-2%,-2%,2%,2%
Nc1ccc(C(=O)OCC(=O)N2CCOCC2)cc1[N+](=O)[O-],?,20µM*,?,?,?,?
CCNc1c(NC(=O)c2ccc3c(c2)OCO3)c(=O)oc2ccccc12,-7%,nt,1%,0%,7%,-1%[9.26 µM]
CCOC(=O)CNC(=O)c1ccc2[nH]c3ccccc3c2c1,?,-7%,-4%,17µM*,-3%,7%
COc1ccccc1Nc1nc(N)nc(CN2CCN(c3ccccc3F)CC2)n1,-13%,9%,-7%,-1%,-6%,-3%
COc1ccc(S(=O)(=O)N(CCc2ccccc2)CC(=O)Nc2cc(C)cc(C)c2)cc1OC,nt,-20%,nt,-2%,nt,nt
CCSc1nnc(NC(=O)c2ccc3ccccc3n2)s1,?,14µM*,?,12µM*,?,?
COc1ccc(-c2cc(C)nc3c(-c4ccccc4)cnn23)cc1,?,?,0.5µM*,0.67µM*,0.56µM*,0.65µM*
Cn1c2ccccc2c2cc(/C=C(\NC(=O)c3ccccc3)C(=O)O)ccc21,-10%,nt,-3%,?,-7%,-4%
CC(=O)c1c(C)oc2c1C(=O)c1ccccc1C2=O,12µM*,nt,-2%,-1%,-24%,-11%
COc1cc(C2CC(=O)c3c([nH]c(C(=O)OC4CCCC4)c3C)C2)cc(OC)c1OC (configuration not stated),nt,-74%,nt,-15%,nt,nt
N#Cc1c(NC(=O)CSc2ncn[nH]2)sc2c1CCCC2,-28%,-62%,-11%,8.5µM*,-7%,1%
Cc1ccc(Cl)c(N/C=C/C(=O)c2ccccc2)c1,?,nt,?,1.1µM*,?,9.2µM*
CC(=O)N(Cc1ccccc1)c1nc(-c2ccccc2)cs1,-2%,nt,-4%,-5%,2%,0%
CC1=NN(Cc2ccccc2)C(=O)/C1=C\c1ccc(N(C)C)cc1,16%,7%,1%,11µM*,-1%,7%
O=c1c2c3c(sc2n(Cc2ccccc2F)c(=O)n1-c1ccc(Cl)cc1)CCCC3,nt,-14%,nt,4%,nt,nt
COc1ccccc1N1CCN(C(=O)c2ccc(-c3ccccc3)cc2)CC1,9%,nt,-2%,24µM*,-3%,1%
O=C(N/N=C/c1ccc(Br)s1)c1ccncc1,?,1%,-5%,-17%,-2%,-10%
COc1ccc(-c2cc(C(=O)Nc3c(C)nn(Cc4ccccc4)c3C)no2)cc1,-11%,-27%,2%,-1%,0%,0%
O=C(Nc1ccc(Cl)c(S(=O)(=O)N2CCOCC2)c1)[C@@H]1CCCN1C(=O)c1cccs1,9%,nt,1%,-3%,-2%,-3%
COC(=O)c1cn(-c2ccccc2)nc1-c1ccccc1,2%,-28%,-1%,?,3%,7%
O=C(Nc1cccc(-c2nc3ccccc3[nH]2)c1)c1cccc(NC(=O)c2ccco2)c1,?,-90%,19%,?,1%,-23%
CC[n+]1c(/C=C/c2ccc(OC)c(OC)c2)ccc2ccccc21,?,nt,15%,3.4µM*,5%,10µM*
COc1cccc(Nc2ncnc3c2cnn3-c2cccc(C)c2)c1,15%,-9%,?,17µM*,?,5%
Cc1ccc(O)c(-c2n[nH]c3c2C(c2ccccc2F)N(Cc2ccco2)C3=O)c1 (configuration not stated),nt,4%,nt,-12%,nt,nt
SMILES,ELG1 repair inh,SMN2 splice up,NPC1 prom act,FLuc modulator,Rab9 prom act,ELG1 genotoxic
Cc1cnc(C(=O)OCC(=O)c2ccc(C3CCCCC3)cc2)cn1,?,nt,1%,?,0%,6%
CCn1c(NC(=O)c2cccc(Cn3cc(Cl)cn3)c2)nc2ccccc21,?,-52%,7%,1%,-2%,0%
COc1cccc(CNc2ccc(N3CCCCC3)cc2)c1OC,0%,-5%,?,?,24%,-1%
Cc1ccc(NC(=O)c2oc3ccccc3c2NC(=O)c2ccc3c(c2)OCO3)cc1,12%,-11%,1%,6.7µM*,16%,5%
COc1ccc(-n2nc(C(=O)NCC(=O)N3CCN(c4cccc(Cl)c4)CC3)c3ccccc3c2=O)c(OC)c1,-14%,nt,-3%,7.6µM*,-4%,0%
Cc1cc(N/N=C/c2ccncc2)nc2ccccc12,?,14µM*,?,11µM*,2.8µM*,?
Cc1ccc(-c2onc(C)c2C)cc1S(=O)(=O)N1CCN(c2ccccc2F)CC1,nt,nt,nt,-7%,nt,nt
CN(CC(=O)Nc1ccccc1C(=O)NC1CC1)Cc1ccc(Cl)s1,-26%,nt,-5%,7%,-2%,-2%
O=C(Oc1c(CN2CCOCC2)cc(Cl)c2cccnc12)c1ccccc1Br,8.2µM*,nt,1%,2%,-27%,-10%
COc1ccc(Br)cc1C(=O)Nc1cccc(NC(=O)c2ccco2)c1,21µM*,nt,1%,24µM*,-6%,-20%
Cc1cccc(NC(=O)COc2ccc(-c3nn(C)c(=O)c4ccccc34)cc2)c1,15µM*,-13%,-3%,-1%,0%,2%
COc1ccc(NC(=O)c2ccco2)cc1NC(=O)c1cc(OC)c(OC)c(OC)c1,nt,8%,nt,?,nt,nt
c1ccc(-c2ccccc2-c2nc(-c3cccnc3)no2)cc1,-8%,-6%,-5%,1%[2.3 µM],-2%,-2%
Cc1ccccc1N=C1NC(=O)/C(=C/c2cccnc2)S1,21µM*,nt,-4%,3%,-7%,-14%
CN(C)/C=N/c1c(C#N)cnn1-c1ccccc1,-1%,-3%,0%,1%,-19%,0%
N/C(=N\OC(=O)CCC1CCCC1)c1ccc(Cl)cc1,?,nt,13%,21µM*,3%,?
CCCc1cc(C(=O)NNC(=S)NCC)c2ccccc2n1,-1%,-70%,-1%,?,-2%,3%
CCS(=O)(=O)c1ccc(-c2csc(-c3ccccc3Cl)n2)c(Cl)c1Cl,6%,-17%,6%,-19%,2%,?
CCCCn1c(CCNC(=O)c2cccs2)nc2ccccc21,-28%,9%,3.5µM*,4%[2.3 µM],29%,-4%
COC(=O)[C@]1(C)N[C@H](CN(C)S(=O)(=O)c2ccc(OC(F)(F)F)cc2)[C@@H]2C(=O)N(Cc3ccccc3)C(=O)[C@@H]21,0%,nt,nt,nt,nt,-2%
O=C(c1ccccc1)n1c(=O)cc[nH]c1=O,9%,nt,-1%,0%,0%,3%
